Reference: PubChem BioAssay (Tox21)
Records with an inconclusive call do not appear. The source made the active and inactive calls. Unless noted, calls come from the whole dose curve; as a rule, active = well fitted curve in the direction sought with a large enough effect in the repeat runs; inconclusive = weak or mixed curves; inactive = no such curve, though single readings can be large; an effect the other way counts as inactive or inconclusive. Non-standard residues stand in square brackets, D forms with d. Residues, ends and D or L forms follow the SMILES beside them. *: point of attachment. Sta = CC(C)C[C@H](N)[C@@H](O)CC(=O)O; Isovaleryl = CC(C)CC(=O)*

Legend:
[1] = target: Thyrotropin receptor (Homo sapiens) (UniProt P16473); assay: qHTS assay to identify small molecule agonists of the thyroid stimulating hormone receptor (TSHR) signaling pathway (AID 1224843; calls by dose curve; note: nearly all actives have a fitted effect of over 45% in size)
Sequence of Thyrotropin receptor (Homo sapiens) (P16473 whole entry, looked up): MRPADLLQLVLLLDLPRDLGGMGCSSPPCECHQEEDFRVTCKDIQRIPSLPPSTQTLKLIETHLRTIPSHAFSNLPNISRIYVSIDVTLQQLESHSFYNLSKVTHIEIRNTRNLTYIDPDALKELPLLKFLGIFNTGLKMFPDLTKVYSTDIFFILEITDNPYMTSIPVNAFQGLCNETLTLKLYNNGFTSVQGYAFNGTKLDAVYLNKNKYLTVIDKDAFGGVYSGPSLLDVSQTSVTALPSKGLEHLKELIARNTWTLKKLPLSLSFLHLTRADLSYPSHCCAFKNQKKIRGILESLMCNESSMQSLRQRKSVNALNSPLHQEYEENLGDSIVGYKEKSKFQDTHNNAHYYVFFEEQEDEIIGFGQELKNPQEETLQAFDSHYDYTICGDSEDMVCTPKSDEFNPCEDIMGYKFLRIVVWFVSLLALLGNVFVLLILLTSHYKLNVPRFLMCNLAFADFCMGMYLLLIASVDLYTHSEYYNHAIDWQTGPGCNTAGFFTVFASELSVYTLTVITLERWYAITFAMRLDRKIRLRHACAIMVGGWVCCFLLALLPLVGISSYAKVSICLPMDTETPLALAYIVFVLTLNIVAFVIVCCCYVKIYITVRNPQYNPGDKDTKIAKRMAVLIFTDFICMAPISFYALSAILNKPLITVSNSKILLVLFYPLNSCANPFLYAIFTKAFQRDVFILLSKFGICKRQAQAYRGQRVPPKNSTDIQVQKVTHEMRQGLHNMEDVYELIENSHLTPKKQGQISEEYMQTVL
Summary of the method: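 Cell line HEK293 with TSHR; density 800/well. Exposure 30 min RT. Readout HTRF cAMP (cAMP-d2/anti-cAMP-cryptate), 1 h RT before reading.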

[2] = qHTS assay to identify small molecule agonists of the hypoxia (HIF-1) signaling pathway - cell viability counter screen (AID 1224844; calls by dose curve; note: nearly all actives have a fitted effect of over 50% in size)
Summary of the method: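 Luminescent ATP content (CellTiter-Glo, 30 min, room temperature) served as the viability measure in HRE-bla ME-180 cells exposed to compounds for 17 hrs in low-serum medium (0.5% dialyzed FBS).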

[3] = qHTS assay to identify small molecule agonists of H2AX (AID 1224845; active = well fitted activation curve with a large enough effect in the signal ratio in the repeat runs, not every such curve was filed as active; the % refers to the signal ratio)
Summary of the method: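 Wild-type CHO-K1 cells plated overnight, then exposed 3 hr at 37C to compounds at 15 concentrations (0.76% DMSO). Lysed, then HTRF anti-pH2AX(S139)-cryptate/anti-H2AX-d2 detection after 24 hr at room temperature; emissions 665 and 620 nm.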

[4] = qHTS assay to identify small molecule agonists of the hypoxia (HIF-1) signaling pathway (AID 1224846; active = well fitted activation curve with a large enough effect in the signal ratio in the repeat runs, not every such curve was filed as active; the % refers to the signal ratio)
Summary of the method: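 Measured by blue/green FRET after loading CCF4-AM: beta-lactamase expressed from a hypoxia response element in ME-180 cells. Test agents were delivered in DMSO and left 17 hrs; cells had been plated 5 hrs earlier in low-serum (0.5% dialyzed FBS) medium.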

[5] = qHTS RealTime-Glo MT Cell Viability Assay in HepG2 cells - 24 hour (AID 1224867); note: nearly all actives have a fitted effect of over 50% in size
Summary of the method: (§1)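 Real-time, nonlytic viability: 600 HepG2 cells/well mixed with NanoLuc enzyme plus prosubstrate; 5 h settle, compound (DMSO) added by pintool; luminescence monitored over 40 h at 37 C.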

[6] = qHTS RealTime-Glo MT Cell Viability Assay in HEK293 cells - 32 hour (AID 1224868); note: top concentration of the series differs between compounds; nearly all actives have a fitted effect of over 50% in size
Summary of the method: (§2)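 Cells + reagent dispensed (600 cells/well, HEK293) → 5 h at 37 C/5% CO2 → 23 nL compound in DMSO pinned → 40 h at 37 C → luminescence read at 0, 8, 16, 24, 32, 40 h.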

[7] = A CellTox Green Cytotoxicity Assay to monitor cytotoxicity in HEK293 cells - 0 hour (AID 1224869); note: nearly all actives have a fitted effect of over 50% in size
Summary of the method: (§3)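 Each value comes from one timepoint of a single continuous run in which HEK293 cells with CellTox Green were exposed to compound for up to 40 h at 37 C, dye fluorescence rising with cell death.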

[8] = qHTS RealTime-Glo MT Cell Viability Assay in HepG2 cells - 40 hour (AID 1224870); note: nearly all actives have a fitted effect of over 50% in size
Summary of the method: (§4)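 HepG2 cells mixed with RealTime-Glo MT reagents (NanoLuc plus cell-permeant prosubstrate) were seeded at 600 cells/well, incubated 5 h at 37 C/5% CO2, then pinned with compounds in DMSO; nonlytic luminescence tracked viability during 40 h treatment.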

[9] = A CellTox Green Cytotoxicity Assay to monitor cytotoxicity in HEK293 cells - 40 hour (AID 1224871); note: nearly all actives have a fitted effect of over 45% in size
Summary of the method: as §3

[10] = qHTS RealTime-Glo MT Cell Viability Assay in HEK293 cells - 16 hour (AID 1224872)
Summary of the method: as §2

[11] = qHTS RealTime-Glo MT Cell Viability Assay in HepG2 cells - 8 hour (AID 1224873); note: nearly all actives have a fitted effect of over 55% in size
Summary of the method: as §4

[12] = A CellTox Green Cytotoxicity Assay to monitor cytotoxicity in HepG2 cells - 16 hour (AID 1224876); note: nearly all actives have a fitted effect of over 45% in size
Summary of the method: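 Continuous culture of HepG2 cells with a membrane-impermeant DNA dye; rising fluorescence marks dead cells. Compound exposure lasted up to 40 h at 37 C, with reads every 8 h from 0 h.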

[13] = qHTS RealTime-Glo MT Cell Viability Assay in HepG2 cells - 32 hour (AID 1224877); note: nearly all actives have a fitted effect of over 55% in size
Summary of the method: as §1

[14] = qHTS assay to identify small molecule agonists of H2AX - cell viability counter screen (AID 1224847; calls by dose curve; note: top concentration of the series differs between compounds; nearly all actives have a fitted effect of over 30% in size)
Summary of the method: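 CHO-K1 wt, 1000 cells/well, o/n 37C; cpds 15 conc, 3 h 37C, 0.76% DMSO; CellTiter-Glo, 30 min RT, luminescence.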

[15] = qHTS RealTime-Glo MT Cell Viability Assay in HEK293 cells - 40 hour (AID 1224874); conditions: RealTime-Glo luminescence, hits give low values; note: nearly all actives have a fitted effect of over 50% in size
Summary of the method: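 qHTS format; HEK293 cells with NanoLuc/prosubstrate reagent, 37 C/5% CO2 for 5 h pre-dosing; compounds 23 nL in DMSO; luminescence at each time point reflects viable cells.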

[16] = A CellTox Green Cytotoxicity Assay to monitor cytotoxicity in HEK293 cells - 24 hour (AID 1224875); note: series mostly up to about 77 µM; nearly all actives have a fitted effect of over 45% in size
Summary of the method: as §3
% is set by controls: 0 for no effect and ±100 for the full control effect.

O=C(c1ccccc1)c1cccc(O)c1
inactive: Potency [1] | outcome [2] | outcome [3] | outcome [4] | outcome [5] | outcome [6] | outcome [7] | outcome [8] | Potency [9] | outcome [10] | outcome [11] | Potency [12] | outcome [13]

Clc1ccc2c(c1)Nc1ccccc1S2
inactive: Potency [1] | outcome [2] | outcome [4] | outcome [14] | outcome [5] | outcome [7] | outcome [8] | Potency [9] | outcome [10] | outcome [11] | max response [15] -17.2% | outcome [13]

O=C(CCBr)N1CCN(C(=O)CCBr)CC1
inactive: Potency [1] | outcome [2] | outcome [4] | outcome [14] | outcome [5] | outcome [6] | outcome [7] | outcome [8] | Potency [9] | outcome [10] | outcome [11] | Potency [16] | Potency [12] | outcome [13]

CCNC(=O)C(C)OC(=O)Nc1ccccc1 (stereo not drawn)
inactive: Potency [1] | outcome [2] | outcome [4] | outcome [14] | outcome [5] | outcome [6] | outcome [7] | outcome [8] | Potency [9] | outcome [10] | outcome [11] | Potency [16] | Potency [12] | outcome [13]

CC(C)CC(=O)N[C@H](C(=O)N[C@H](C(=O)N[C@@H](CC(C)C)[C@@H](O)CC(=O)N[C@@H](C)C(=O)N[C@@H](CC(C)C)[C@@H](O)CC(=O)O)C(C)C)C(C)C (Isovaleryl-VV[Sta]A[Sta]-OH)
inactive: Potency [1] | outcome [2] | outcome [3] | outcome [5] | outcome [6] | outcome [7] | outcome [8] | Potency [9] | outcome [10] | outcome [11] | max response [15] 14.7% | Potency [16] | Potency [12] | outcome [13]

CCCCN(CCCC)CCCCCCN(CCCC)CCCC
inactive: Potency [1] | outcome [2] | outcome [3] | outcome [4] | outcome [5] | outcome [6] | outcome [7] | outcome [8] | Potency [9] | outcome [10] | outcome [11] | Potency [16] | Potency [12] | outcome [13]

CCOC(=O)CC
inactive: outcome [2] | outcome [3] | outcome [4] | outcome [14] | outcome [5] | outcome [6] | outcome [8] | Potency [9] | outcome [10] | outcome [11] | Potency [16] | Potency [12] | outcome [13]

CCCCCCC(O)CO (stereo not drawn)
inactive: outcome [2] | outcome [4] | outcome [14] | outcome [5] | outcome [6] | outcome [7] | outcome [8] | Potency [9] | outcome [11] | Potency [16] | Potency [12] | outcome [13]

Cc1ccc2cccnc2c1
inactive: outcome [2] | outcome [3] | outcome [4] | outcome [14] | outcome [5] | outcome [6] | outcome [8] | Potency [9] | outcome [10] | outcome [11] | max response [15] 20.7% | Potency [12] | outcome [13]

Cc1ccc(Br)cc1
inactive: Potency [1] | outcome [2] | outcome [4] | outcome [5] | outcome [6] | outcome [7] | outcome [8] | Potency [9] | outcome [11] | max response [15] 0.938% | Potency [16] | Potency [12] | outcome [13]

COC(=O)c1c(C)cc(O)c(C)c1O
inactive: outcome [2] | outcome [4] | outcome [5] | outcome [7] | outcome [8] | Potency [9] | outcome [11] | Potency [16] | Potency [12] | outcome [13]

COc1cc(OC)cc(OC)c1
inactive: outcome [2] | outcome [3] | outcome [4] | outcome [14] | outcome [5] | outcome [7] | outcome [8] | Potency [9] | outcome [10] | outcome [11] | max response [15] 6.85% | Potency [16] | Potency [12] | outcome [13]

O=Cc1ccc(C(=O)O)cc1
inactive: Potency [1] | outcome [2] | outcome [4] | outcome [14] | outcome [5] | outcome [7] | outcome [8] | outcome [10] | outcome [11] | max response [15] 0.978% | Potency [16] | Potency [12] | outcome [13]

Cc1cc2c(cc1CC(=O)c1sccc1S(=O)(=O)Nc1onc(C)c1Cl)OCO2
inactive: outcome [2] | outcome [3] | outcome [4] | outcome [14] | outcome [5] | outcome [7] | outcome [8] | Potency [9] | outcome [10] | outcome [11] | max response [15] 6.15% | Potency [16] | Potency [12] | outcome [13]

CCCC(=O)OC
inactive: Potency [1] | outcome [2] | outcome [4] | outcome [5] | outcome [7] | outcome [8] | Potency [9] | outcome [10] | outcome [11] | max response [15] -2.73% | Potency [16] | Potency [12] | outcome [13]

C=CC(C)(CCC=C(C)C)OC(=O)C(C)C (stereo not drawn)
inactive: Potency [1] | outcome [2] | outcome [4] | outcome [5] | outcome [8] | Potency [9] | outcome [10] | outcome [11] | max response [15] 0.514% | Potency [12] | outcome [13]

CCOC(=O)c1ccc(N(C)C)cc1
inactive: outcome [2] | outcome [3] | outcome [4] | outcome [14] | outcome [5] | outcome [6] | outcome [7] | outcome [8] | Potency [9] | outcome [10] | outcome [11] | max response [15] -8.74% | Potency [16] | Potency [12] | outcome [13]

Nc1ccc(C(=O)NCC(=O)O)cc1
inactive: outcome [2] | outcome [4] | outcome [14] | outcome [5] | outcome [6] | outcome [7] | outcome [8] | Potency [9] | outcome [10] | outcome [11] | max response [15] -0.411% | Potency [16] | Potency [12] | outcome [13]

CC(C)(C)OC=O
inactive: Potency [1] | outcome [2] | outcome [4] | outcome [5] | outcome [7] | outcome [8] | Potency [9] | outcome [11] | max response [15] 8.37% | Potency [12] | outcome [13]

C=CCOC(=O)CCCCCCCC
inactive: outcome [2] | outcome [3] | outcome [4] | outcome [14] | outcome [5] | outcome [7] | outcome [8] | Potency [9] | outcome [11] | max response [15] 16% | Potency [16] | Potency [12] | outcome [13]

CCO/C=C1\N=C(c2ccccc2)OC1=O
inactive: Potency [1] | outcome [3] | outcome [4] | outcome [14] | outcome [5] | outcome [6] | outcome [7] | outcome [8] | Potency [9] | outcome [10] | outcome [11] | max response [15] 18.4% | Potency [16] | Potency [12] | outcome [13]

O=S(=O)(O)c1ccc(Cl)cc1
inactive: outcome [2] | outcome [4] | outcome [5] | outcome [6] | outcome [7] | outcome [8] | Potency [9] | outcome [10] | outcome [11] | max response [15] 0.949% | Potency [16] | Potency [12] | outcome [13]
